About 79,000 compounds went through this panel and 15% of them were active in at least one assay; those are over-represented in the sample as a whole. Values without a mark were called inactive. Calls of active or inactive are those of the source. No stated cut-off is given here; in the data, active means growth inhibition above about 70%; inactive means the rest.
Experiments:
[1] = NCI Yeast Anticancer Drug Screen. Data for the rad50 strain (AID 155);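 further: 0% = growth of vehicle-only cultures of the same strain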; details: S. cerevisiae rad50 strain growth inhibition; at 50.0 µM; stronger effect = higher value
Procedure, shortened: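 Growth of the mutant yeast was measured after compound exposure and referenced to vehicle-treated cultures.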

[2] = NCI Yeast Anticancer Drug Screen. Data for the mec2-1 strain (AID 157); details: S. cerevisiae mec2-1 strain, at 50.0 µM, stronger effect = higher value
Procedure, shortened: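 Vehicle-treated cultures served as reference for growth inhibition of compound-exposed mec2-1 yeast.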

[3] = NCI Yeast Anticancer Drug Screen. Data for the sgs1 mgt1 strain (AID 161);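 further: 0% = growth of cultures given vehicle only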; details: S. cerevisiae sgs1 mgt1 strain, at 50.0 µM, stronger effect = higher value
Procedure, shortened: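 Genetically altered yeast, compound exposure, growth inhibition relative to vehicle.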

[4] = NCI Yeast Anticancer Drug Screen. Data for the cln2 rad14 strain (AID 165);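 further: 0% = growth equal to vehicle treated cultures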; details: S. cerevisiae cln2 rad14 strain, at 50.0 µM, stronger effect = higher value
Procedure, shortened: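 Each compound was tested on cln2 rad14 yeast. Inhibition of growth was calculated against vehicle-exposed controls.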

[5] = NCI Yeast Anticancer Drug Screen. Data for the bub3 strain (AID 167); details: S. cerevisiae bub3 mutant strain, at 50.0 µM, stronger effect = higher value
Procedure, shortened: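 Whole-cell yeast assay. The mutant strain was incubated with compounds, and growth inhibition was determined by comparison with vehicle-treated cells.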

[6] = NCI Yeast Anticancer Drug Screen. Data for the mlh1 rad18 strain (AID 175); details: S. cerevisiae mlh1 rad18 strain growth inhibition; at 50.0 µM; stronger effect = higher value
Procedure, shortened: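 Vehicle-treated cultures served as the reference for growth inhibition in a yeast strain carrying DNA damage repair alterations exposed to each compound.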

| Structure (SMILES) | growth inhibition [1] [%] | growth inhibition [2] [%] | growth inhibition [3] | growth inhibition [4] [%] | growth inhibition [5] [%] | growth inhibition [6] |
| --- | --- | --- | --- | --- | --- | --- |
| Cc1ccc(S(=O)(=O)N2CCCCC2)cc1 | -11.8 | -3.35 | 38.3% | -26.1 | -6.75 | -20.5% |
| O=C(O)c1ccc(C2=Cc3cc(Cl)ccc3OC2)cc1 | 19.6 | -5.1 | -19.4% | 26.2 | -15.1 | -11.1% |
| Nn1c(-c2ccccc2)n[nH]c1=O | 18.7 | -15.7 | 16.5% | 25.9 | 3.25 | 9.45% |
| CCCCCCCCCCCCCCCCCCCCCCBr | 4.95 | 4.8 | 16.8% | 21.4 | -2.75 | 14.3% |
| Cc1ccc2nc3c(C)c(Cl)c(=O)cc-3sc2c1 | 7 | 19.4 | 7.4% | -0.1 | -2.4 | 36.5% |
| CCOC(=O)NC | 14.4 | 1.6 | -19.6% | 3.85 | -1 | 9.8% |
| CC(=O)Oc1ccc2cc(NC(=O)c3ccccc3)c(=O)oc2c1 | 11.8 | -2.85 | -1.6% | -62.4 | -1.9 | -3.35% |
| CNCC(N)=O | -0.05 | 5.95 | 15.3% | -2.95 | -2.4 | 33% |
| O=C1c2ccccc2C(=O)N1N1C(=O)C2C3CCC(O3)C2C1=O (stereo unspecified) | 12.8 | 0.4 | 12.9% | 15.9 | 17.5 | 9.3% |
| CCOC1(c2ccccc2)CCNCC1 | 21.9 | -0.65 | 29.4% | 15.7 | 16.3 | 12.9% |
| CCOC(=O)c1c([N+](=O)[O-])cnn1C1OC(COC(C)=O)C(OC(C)=O)C1OC(C)=O (stereo unspecified) | 6.4 | -2 | 4.6% | 15.2 | 7.9 | 6.85% |
| CCCN1COC(OCCN(CC)CC)C(C)(C)C1 (stereo unspecified) | 7.15 | -4.35 | -21.3% | 6.7 | 7.2 | 12.9% |
| C#CCNC(=O)ON1C(=O)CCC1=O | -5.25 | -8.4 | -25.7% | -12.4 | -16.9 | -28.9% |
| S=c1[nH]c(=S)c2[nH]cnc2[nH]1 | -7.4 | -5.45 | -7.1% | -7.35 | -4.95 | -0.3% |
| Cc1cccc2c(SCCCCCCSc3c4ccccc4nc4c(C)cccc34)c3ccccc3nc12 | -2.25 | -8.1 | -26.7% | -21.5 | -2.7 | 7.05% |
| Oc1ccccc1/C=N\c1nccs1 | 10.7 | 19.2 | 18.6% | 12.4 | 23.8 | 13.2% |
| CC(=O)C(OCCCl)OCCCl | 2.9 | -7.65 | 1.6% | -1.5 | 0.3 | -2.95% |
| c1ccc2cc(SSc3ccc4ccccc4c3)ccc2c1 | -30.1 | -23.8 | -15.9% | 0.1 | -17.2 | -4.85% |
| O=C(O)C(CO)C(CO)C(=O)O (stereo unspecified) | -12.9 | -14.4 | -7.05% | -14.7 | -22.8 | -2.15% |
| Cn1c(=O)nc(N)n(NC(=O)CCl)c1=O | 30.6 | 10.3 | 23.6% | 9.9 | -6.6 | 15.4% |
| COc1cc(CC2C(=O)OCC2C2(c3ccc4c(c3)OCO4)SCCCS2)cc(OC)c1OC (stereo unspecified) | 10.4 | 8.3 | 0.15% | 27.5 | 3.2 | 26.8% |

| Structure (SMILES) | growth inhibition [1] [%] | growth inhibition [2] [%] | growth inhibition [3] | growth inhibition [4] [%] | growth inhibition [5] [%] | growth inhibition [6] |
| --- | --- | --- | --- | --- | --- | --- |
| CCOC(=O)c1cc(=O)[nH]c2ccc(OC)cc12 | 17.2 | 22.2 | 2.25% | 35.6 | 11.6 | 7.05% |
| CCN(CC)CCC(=O)c1cnc(-c2ccccc2)nc1C | 7.35 | 35.1 | 38.7% | 2.5 | 17.5 | 20.1% |
| CCCOc1ccc(C(N)=S)c2ccccc12 | -0.25 | 1.1 | 8.45% | -28.2 | 20.2 | 12.3% |
| N#CNC(=NCC1CCCO1)Nc1cccnc1 (stereo unspecified) | 2.9 | -9.8 | -26.4% | -23.4 | 23.9 | -2.35% |
| COc1cc2c(cc1O)C1CC(CC3CCCCN31)OC(=O)/C=C\c1ccc(O)c-2c1 (stereo unspecified) | -28.1 | -48.3 | -31.2% | 20.8 | -43.9 | -54.2% |
| CC1(O)CCC2(CCC(C)(O)CC2=O)C(=O)C1 (stereo unspecified) | -7.85 | -9.75 | -0.45% | -2.35 | -12.6 | -14.7% |
| CC(=S)NC=C(C(N)=O)C(N)=O | 6.65 | 1.05 | 11.7% | 16 | -4.2 | -16.5% |
| O=C(NCN1CCOCC1)Nc1ccc(Cl)cc1 | -13.4 | 8.5 | -4.8% | -22.3 | 8.75 | -3.25% |
| Cc1ccc(C(=O)Nc2c(C)cccc2C)cc1 | 3.45 | -40.7 | 13.5% | 3.65 | -4.7 | -5.95% |
| Cc1cccc(CSc2nc(N)nc3ncn(C4CC(O)C(CO)O4)c23)n1 (stereo unspecified) | -20.9 | 3.5 | 10.7% | -48.2 | 2.05 | -19.6% |
| COc1ccc(Cc2ccc(OC)cc2)cc1 | -34.2 | -5.3 | 8.15% | -9.15 | 5.15 | -15% |
| CN1C(=O)N/C(=C\c2ccc(S(=O)(=O)N/N=C\C(O)C(O)C(O)CO)cc2)C1=O (stereo unspecified) | -25.4 | -15 | -22.9% | 4.15 | -39.1 | -35% |
| Nc1nc(-c2ccccc2)cc(-c2cc(Cl)ccc2O)n1 | 13.9 | -0.55 | -3.1% | 20.5 | 6.4 | 6.55% |
| O=c1[nH]c2ccc(Br)cc2cc1Br | 21.9 | -9 | 0.3% | 6.65 | 2.45 | 20.8% |
| COC(=O)C1CCC(=O)CC1 | -1 | -0.35 | -9.9% | -19.9 | 2.4 | -3.15% |
| O=C1COc2cccnc2N1 | 12.7 | -2.05 | 19.5% | 2.2 | 14.7 | 14.7% |
| N#Cc1cc2ccccc2c2ccccc12 | 8.6 | -4.15 | 5.85% | 12.3 | -11.2 | 18.4% |
| C/C(CCc1cnc2ccccc2c1)=N/NC(N)=O | 69.2 | 27.5 | 85.7% (active) | 37.8 | 67.3 | 95.6% (active) |
| O=c1/c(=C/c2ccc3c(c2)OCO3)sc2nnc(-c3ccco3)n12 | 1.85 | -30.1 | 17.9% | 20.6 | -19.9 | -3.35% |
| Clc1cccc(C=NC23CC4CC(CC(C4)C2)C3)c1Cl | -20.2 | -36.5 | -40.3% | -6 | -22.6 | -10.2% |

Reference: PubChem BioAssay (NCI)
